An excerpt weighted towards active compounds, which were near 3% of everything screened.
Insulin prom inh = TRM-6 insulin promoter activity inhibition; TRM-6 cells (human fetal islet line), insulin promoter-eGFP reporter, imaging; reporter expression induced with tamoxifen; inhibition, % at 2 µM; 130,000 tested, 0.9% active; AID 1273;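 active = inhibition above the mean plus 3 SD, with well images judged a real hit on visual review, cut at about 60% in these data, passing the limit was not always enough; inconclusive = inhibition over the cutoff but images rejected on review; inactive = inhibition not above the cutoff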
sdo1 growth = restores growth of sdo1-depleted yeast; S. cerevisiae sdo1-depleted JHY4D growth rescue, OD600 30 h; active compounds read high; pdr5 snq2 efflux-pump mutant strain; z-score at 10 µM; 140,000 tested, 0.21% active; AID 817;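 active = z-score above 3 at both the 24 hr and the 30 hr optical density reads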;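 also: z-score against mean and SD of all compound wells on the same plate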
Measles CPE = protection of cells from measles virus; Measles virus-infected cells, CPE protection, absorbance; protection (pct of control), % at 4 µM; 140,000 tested, 1.5% active; in the data active = protection mostly above about 24%, no sharp cut-off; inactive = mostly below about 26%
ROMK primary = modulators of human ROMK potassium channel. P48048. Tet-inducible ROMK, thallium flux fluorescence; actives lie on both sides. B-score at 10 µM. 130,000 tested, 2% active;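 active = signal ratio slope over the read window, or its plate-corrected B-score, at least 3 SD from the plate mean, either direction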;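 also: B-score of the F/F0 ratio slope over 7 to 12 s after thallium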
Target sequence (P48048 whole entry, looked up): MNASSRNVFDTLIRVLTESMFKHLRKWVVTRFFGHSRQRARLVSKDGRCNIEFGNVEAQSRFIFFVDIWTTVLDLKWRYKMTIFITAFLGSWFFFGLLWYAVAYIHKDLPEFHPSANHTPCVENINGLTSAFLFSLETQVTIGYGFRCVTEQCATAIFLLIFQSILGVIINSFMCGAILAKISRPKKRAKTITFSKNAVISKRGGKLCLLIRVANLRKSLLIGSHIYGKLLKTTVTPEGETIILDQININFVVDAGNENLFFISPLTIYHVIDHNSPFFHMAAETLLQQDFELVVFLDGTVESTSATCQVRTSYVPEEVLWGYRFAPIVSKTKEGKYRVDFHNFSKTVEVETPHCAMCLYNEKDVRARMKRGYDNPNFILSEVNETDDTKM
ROMK hit retest = retested hit modulating human ROMK potassium channel; shares compounds with ROMK primary; ROMK thallium flux, fluorescence ratio; active compounds read low; normalized thallium flux (F/F0 slope) at 10 µM; 3,000 tested, 54% active;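 active = Flux at 10 µM at least 3 SD below or above vehicle control mean in one or both replicates; inconclusive = no clear call, values can overlap the other calls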
An asterisk follows results filed as active; ? = inconclusive; / = no result given; [ ] = dose if it differs, or a comment.

SMILES	Insulin prom inh	sdo1 growth	Measles CPE	ROMK primary	ROMK hit retest
O=C(COc1ccccc1)NNC(=O)COc1ccc([N+](=O)[O-])cc1	0	/	/	0.96	/
O=S(=O)(NCCCCCNS(=O)(=O)c1ccccc1)c1ccccc1	50	0.83	15	/	/
OCCC1CN(Cc2ccccc2-c2ccco2)CCN1Cc1ccccc1 (configuration not stated)	/	/	/	-2.2	/
c1ccc2c(-c3ccncc3)c[nH]c2c1	45	-0.25	6	4*	0.091
CC(C)=CCN1CCN(Cc2cnc(C)s2)CC1CCO (configuration not stated)	/	/	/	2.8	/
COc1ccc2c(c1)c(C(O)CN1CCC(Cc3ccccc3)CC1)c(C)n2C (configuration not stated)	2	0.58	3	/	0.058*
COc1ccc(/C=C\C(=O)NCc2ccc3[nH]c(C)cc3c2)cc1OC	35	0.89	4	0.76	/
C=CCSc1nccc(-c2nn(-c3ccc(C)cc3)ccc2=O)n1	14	-0.61	9	/	/
O=S(=O)(c1ccc(Cl)s1)N1CCN(Cc2ccccc2)CC1	-16	-0.12	22	-1.9	/
COCCNc1ccc([N+](=O)[O-])cc1C(=O)Nc1cccc(C)n1	/	/	/	-5.1*	0.029*
CC1CCCCC1NC(=S)NC(=O)c1sc2ccccc2c1Cl (configuration not stated)	/	/	/	-0.025	/
CCC(C)(C)NC(=O)C(c1cccc(OC)c1OC)N(CCC(C)C)C(=O)CCC(=O)Nc1cc(C)on1 (configuration not stated)	/	/	/	-2.5*	0.063*
CC(C)OC(=O)Cn1cc(C#N)c2ccccc21	/	/	/	-8.8*	0.079
Cc1onc(-c2c(F)cccc2Cl)c1C(=O)OCC(=O)c1c(N)n(C)c(=O)n(C)c1=O	/	/	/	0.75	/
O=C(/C=C/c1ccc([N+](=O)[O-])cc1)NCCOc1ccc(F)cc1	17	/	/	-0.28	/
O=C(NCCC1=CCCCC1)C(=O)NCc1ccccc1	/	-1.1	24	1.2*	0.079
O=C(NC(c1ccccc1)c1c(O)ccc2ccccc12)c1ccccc1Cl (configuration not stated)	-47	-0.73	11	/	/
Cc1nnnn1/C(=C\c1ccccc1)C(=O)OCC(=O)NC(C)(C)C	-26	-0.55	31	-8.2*	0.043*
CCN(CC)CCNC(=O)c1ccc(NC(=O)COc2ccccc2F)cc1	/	/	/	1.9*	0.079
CCOc1ccccc1NC(=S)N(CCC(C)C)C1CCN(C(C)=O)CC1	-5	/	/	-0.096	/
O=C(Cn1nnc2ccccc21)N/N=C/c1ccco1	/	1.7	9	/	/
COc1ccccc1C(C)NC(=O)c1ccc(C)o1 (configuration not stated)	17	-0.42	13	0.029	/
COc1ccc2[nH]c(=O)c(CN(CC3CCCO3)C(=O)Nc3ccc(F)cc3)cc2c1 (configuration not stated)	-25	0.04	22	/	0.061*
COc1ccc(/C=N/n2c(SC)nnc2-c2ccccc2)c(OC)c1OC	29	-1.7	7	3.4*	0.08
Cc1cc(N2CCN(c3nc4ccccc4s3)CC2)n2ncnc2n1	45	-0.22	20	/	0.064*
SMILES	Insulin prom inh	sdo1 growth	Measles CPE	ROMK primary	ROMK hit retest
Cc1ccccc1Nc1nc(N)nc(COC(=O)c2cccc(S(=O)(=O)N(C)C)c2)n1	19	1.1	4	0.017	/
CSc1nnc(SCC2=NNC(=O)SC2)s1	8	0.16	6	0.59	/
COc1ccccc1CN1C[C@@H]2C[C@@H](C3=Cc4cc(Cl)ccc4OC3)N3CCC[C@@]23C1=O	/	/	/	-3.2*	0.065*
CCOC(=O)C(=Cc1cc(=O)c(OC)co1)C(=O)OCC	-7	-1.1	0	-4.1*	0.048*
O=C1/C(=C/c2ccc(O)c(O)c2)SC(=S)N1Nc1ccccc1	/	/	/	-2*	0.058*
COc1nc(Cl)cn(-c2ccc(C)cc2)c1=O	-13	-1.1	2	/	/
CCC(C(=O)N1CCc2cc(OC)c(OC)cc2C1)c1ccccc1 (configuration not stated)	29	-0.54	15	0.42	/
CCOC(=O)c1c(CSC(=N)N)n(-c2ccccc2)c2cc(Br)c(OC(C)=O)cc12	/	/	/	/	0.058*
CCN(C(=O)COC(=O)CNS(=O)(=O)c1ccccc1)c1ccccc1	40	/	/	-0.9	/
CCOC(=O)NC(=O)c1cn(Nc2ccccc2C(F)(F)F)c(=O)[nH]c1=O	/	/	/	-0.017	/
COc1ccc2[nH]c(=O)c(CN(C(=O)NC3CCCCC3)C3CCCC3)cc2c1	0	0.93	28	-2.8*	0.072
c1ccc(Oc2nc(Oc3ccccc3)nc(N3CCOCC3)n2)cc1	/	-0.56	3	-3.6*	?
CC(C)c1nc(SCC(=O)Nc2c[nH]c(=O)[nH]c2=O)c2cnn(-c3ccccc3)c2n1	/	/	/	0.42*	0.085
COc1ccc(S(=O)(=O)NCc2ccccc2Cl)cc1OC	-19	-0.94	6	/	0.076
CC(C)COC(=O)/C(C#N)=C/c1c[nH]c2ccccc12	/	-1.7	27	/	0.034*
CCCn1c(SCC(=O)O)nc2ccccc21	10	1.3	16	0.0034	/
Cc1ccc2cc(C=O)c(Cl)nc2c1	/	/	/	3.7*	0.083
CC(C)c1ccc(C2C3=C(COC3=O)Nc3cc4c(cc32)OCO4)cc1 (configuration not stated)	/	/	/	-0.89	/
COc1cc2c(=O)n(CCC(=O)NCC3CCCO3)c(=O)n(CC(=O)c3ccc(Cl)cc3)c2cc1OC (configuration not stated)	/	/	/	-0.0087	/
CN1/C(=C\C=C2/C(=O)Oc3ccccc3C2=O)C(C)(C)c2ccccc21	-223	-1.1	10	/	/
CCC1SC2=NC(C)=C(C(=O)OCCOC)C(/C=C/c3ccccc3OC)N2C1=O (configuration not stated)	29	-0.02	54*	/	0.059*
NC(=O)[C@@H]1CCNc2c(I)cc([N+](=O)[O-])cc2C(=O)N[C@@H](CCC(=O)O)C(=O)N[C@@H](CO)C(=O)N1	-5	0.58	8	0.032	/
CSc1nc2c(c(=O)n1-c1ccc(C)cc1)SCC2	-22	-0.48	8	/	/
CCc1cccc(NS(=O)(=O)c2ccc3c(c2)NC(=O)CC(=O)N3)c1	47	/	/	-0.28	/
CC(C)N1CCN(Cc2ccc(-c3ccccc3Cl)o2)CC1CCO (configuration not stated)	/	/	/	-1.1	/
SMILES	Insulin prom inh	sdo1 growth	Measles CPE	ROMK primary	ROMK hit retest
O=C1c2cccc3c([N+](=O)[O-])ccc(c23)C(=O)N1c1ccc(Cl)cn1	/	-2.5	5	-3.7*	0.048*
CN=C1S/C(=C\c2cn(CC(=O)OC)c3ccccc23)C(=O)N1C	0	/	/	0.78*	0.076
CN1CCN(c2ccc(NC(=O)CN3CCOCC3)cc2F)CC1	/	/	/	0.95	/
CN(C)CCNC(=O)/C(=C/c1ccc(-c2cccc([N+](=O)[O-])c2)o1)NC(=O)c1ccccc1	45	0.6	6	-4.5*	0.053*
CC(=O)N1C(C(=O)O)CSC1c1ccc(C)cc1 (configuration not stated)	/	-0.45	10	/	0.072
O=C(CCSc1ccccc1)N1CCCC1	-57	/	/	0.32	/
Cc1ccc2cc(CN(Cc3ccc4c(c3)OCO4)Cc3nnnn3Cc3ccco3)c(=O)[nH]c2c1C	-44	-0.34	1	-4.2*	?
O=C(NC1CCCCC1)N(Cc1ccc(F)cc1)Cc1nc2ccccc2c(=O)[nH]1	-32	0.32	1	/	/

High-throughput results (PubChem BioAssay)
